Compounds with a hit are over-represented: about 5.2% of the library has one in this group of screens.
Yeast superoxide: lowers age-related superoxide in aged yeast cells | AID 2690 | 330,000 tested, 0.18% active | S. cerevisiae aged cells, superoxide DHE fluorescence; hits give low values | superoxide response (% of plate mean), % at 10 µM;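 active means superoxide response under a set limit, about three screen SD below normal, cut at about 65% in these data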;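 further: yeast aged for seven days with compound at 30 °C before DHE staining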
APOBEC3G inh: APOBEC3G (human) deaminase inhibition | Q9HC16 | recombinant A3G, ssDNA deamination FAM/TAMRA fluorescence | inhibition, % at 20 µM | 330,000 tested, 0.28% active | AID 493012;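 active means inhibition of at least 40% at 20 µM, with no more than 30% in the related APOBEC3A deaminase screen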
ALR inh: inhibitors of human sulfhydryl oxidase ALR. P55789. inhibition, % (no concentration beside the values). AID 485317. purified ALR, DTT oxidation, H2O2 HRP-luminol luminescence. 290,000 tested, 3.8% active;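 active means mean replicate inhibition above about 79%, with every replicate also reaching it, limit read from the data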
Target sequence (P55789 whole entry, looked up): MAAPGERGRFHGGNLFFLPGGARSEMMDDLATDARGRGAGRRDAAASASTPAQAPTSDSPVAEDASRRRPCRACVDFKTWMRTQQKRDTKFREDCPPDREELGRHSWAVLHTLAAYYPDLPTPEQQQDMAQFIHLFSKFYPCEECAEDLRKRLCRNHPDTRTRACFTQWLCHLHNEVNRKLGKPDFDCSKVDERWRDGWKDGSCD
NRP1-CendR mod: modulators of CendR peptide binding to human neuropilin-1. inhibition, % at 25 µM. 360,000 tested, 0.85% active. FAM-RPARPAR peptide binding to NRP-1, fluorescence polarization. AID 602438;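 active means inhibition or corrected inhibition above about 18%, plus a signal ratio from 0.5 to 1.5, limit read from the data, passing the limit was not always enough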
A3A deaminase: inhibitors of human APOBEC3A DNA deaminase. 330,000 tested, 0.41% active. recombinant A3A, FAM/TAMRA ssDNA deamination fluorescence. P31941. inhibition, % at 20 µM. AID 493011;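 active means at least 40% inhibition at 20 µM here, with at most 30% in a related deaminase screen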
Target sequence (P31941 whole entry, looked up): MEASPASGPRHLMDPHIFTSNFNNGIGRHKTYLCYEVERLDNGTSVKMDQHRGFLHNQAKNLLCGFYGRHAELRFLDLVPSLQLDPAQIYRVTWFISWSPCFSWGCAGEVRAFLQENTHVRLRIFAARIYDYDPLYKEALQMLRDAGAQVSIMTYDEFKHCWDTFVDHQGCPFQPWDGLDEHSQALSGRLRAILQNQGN
PfM18AAP inh: blocks P. falciparum M18 aspartyl aminopeptidase; recombinant PfM18AAP, H-Glu-NHMec fluorogenic cleavage; inhibition, % at 7.35 µM; 290,000 tested, 1.2% active; AID 1822;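 active means inhibition above the campaign mean inhibition over all tested compounds plus 3 SD, cut at about 28% in these data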
Of the large screens only hits and unclear results are named; the others gave an inactive call.

O=C(O)c1cccc2c1-c1ccc(Cl)cc1C2=O	none (no result: Yeast superoxide, APOBEC3G inh, ALR inh, A3A deaminase, PfM18AAP inh)
Brc1cccc(CNc2nc3ccccc3n2CCN2CCOCC2)c1	none
Cc1cccc(C(=O)NC(=S)NNC(=O)COc2ccc(Cl)cc2)c1	none (no result: Yeast superoxide, ALR inh)
COc1ccc(NC(=O)C(=O)Nc2cccc3ccccc23)c(OC)c1	none
O=C(CSc1nnc(CNC(=O)c2c(F)cccc2F)o1)Nc1ccc2c(c1)OCCO2	ALR inh 98
COc1ccc(CCNS(=O)(=O)c2ccc(OC)cc2)cc1	none (no result: ALR inh)
O=C(COc1cc(Cl)c(Cl)cc1Cl)Nn1cnnc1	PfM18AAP inh 30
Cc1cc(C)cc(NC(=O)CCn2ccnc2)c1	none
Cc1ccc(NC(=O)CSc2nc(-c3ccco3)nc3cc(=O)[nH]n23)c(Cl)c1	ALR inh 99
COc1ccccc1-n1c(CNC(=O)c2ccc(S(=O)(=O)N3CCOCC3)cc2)n[nH]c1=S	APOBEC3G inh 42
Cc1ccc(S(=O)(=O)NCC(=O)OCc2csc(-c3ccccc3)n2)cc1	none
Cn1ncc(-c2ccno2)c1C(=O)O	none
Cc1ccc(/C=N/NC(=O)c2nnn(-c3nonc3N)c2C)o1	NRP1-CendR mod 20
CN1C(=O)c2ccc(C(=O)NCc3ccccn3)cc2C1=O	none
c1ccc(-n2nnnc2-c2cnc(-c3cccnc3)nc2-c2cccs2)cc1	none
O=C(NNC(=O)C1CCN(S(=O)(=O)c2c(Cl)cccc2Cl)CC1)c1ccccc1O	none (no result: PfM18AAP inh)
COc1cccc(N2CCN(Cc3nc(N)nc(Nc4ccccc4)n3)CC2)c1	ALR inh 97
COc1cc(/C=N/NC2=NCCCCC2)ccc1O	ALR inh 95
CN1C(=O)C(=O)/C(=C(/O)c2ccc(Br)cc2)C1c1ccc(F)cc1 (stereo not drawn)	none
Cc1ccc(OCC(=O)NC2CCCCCC2)cc1C	none
COc1ccc(-n2c(CNC(=O)c3cc(OC)c(OC)c(OC)c3)n[nH]c2=S)cc1	ALR inh 93
CCC(=O)N(CCC(c1ccc(C)cc1)c1ccco1)Cc1ccco1 (stereo not drawn)	none
CCCCc1cn([C@@H](CCCCN)C(=O)N2CCNCC2)nn1	NRP1-CendR mod 22 (no result: ALR inh)
O=C(Nc1ccc(Nc2ccccc2)cc1)c1ccc(Cl)cc1Cl	none (no result: PfM18AAP inh)
O=C(NC(=S)N1CCCC1)c1ccc(Cl)cc1	NRP1-CendR mod 29.9
CCOc1ccc(C(C)=O)cc1CN1c2ccc(S(N)(=O)=O)cc2CC1C (stereo not drawn)	ALR inh 79
Oc1[nH]c2ccccc2c1C1=NCCCC1	ALR inh 98.2
COC(=O)c1cc(C(=O)Nc2nnc(CC(C)C)s2)cc([N+](=O)[O-])c1	none
Cc1ccccc1Cn1cc(S(=O)(=O)c2ccc(C(C)C)cc2)c(=O)c2cc3c(cc21)OCO3	none (no result: PfM18AAP inh)
O=C(O)/C=C/C(=O)Nc1ccc(Cc2ccc(NC(=O)/C=C/C(=O)O)cc2)cc1	ALR inh 99
c1cn2cc(-c3ccc4c(c3)OCO4)nc2s1	ALR inh 95
O=C(NCCC1=CCCCC1)c1c(O)nc2sccn2c1=O	none (no result: ALR inh, PfM18AAP inh)
Cc1ccc(-c2nn(-c3ccccc3)cc2/C=N/n2c(-c3ccncc3)n[nH]c2=S)cc1	none
S=c1[nH]nc(Cc2sc(-c3ccccc3)nc2-c2ccccc2)o1	ALR inh 98.1
Nc1ccc(OCc2ccccc2)cc1	ALR inh 97
Cc1ccc(NC(=S)NC(=O)C2CCCC2)cc1C	none
O=C(N/N=C/C=C\c1cccc([N+](=O)[O-])c1)c1ccccn1	NRP1-CendR mod 28
COc1ccc(NC2CCCN(C(=O)c3ccc(OC)cc3OC)C2)cc1 (stereo not drawn)	ALR inh 99
CC(C)C[C@@H](CO)NS(=O)(=O)c1cc(Cl)ccc1F	none (no result: Yeast superoxide, APOBEC3G inh, ALR inh, A3A deaminase, PfM18AAP inh)
CCN(CC)CC(=O)N1c2ccccc2Sc2ccccc21	none

Screening results (PubChem)
